# Results filed as inconclusive are left out. A call without a number means that no potency is given here. Activity calls are given as the source filed them. Unless noted, the call rests on the fitted dose curve; in most records, active means well fitted curve in the direction sought with a large enough effect in the repeat runs; inconclusive means weak or mixed curves; inactive means no such curve, though single readings can be large; an effect the other way counts as inactive or inconclusive.
# Tests used:
# [1] = qHTS assay to identify small molecule antagonists of the vitamin D receptor (VDR) signaling pathway - cell viability counter screen (AID 743225); further: nearly all actives have a fitted effect of over 50% in size; further: potency means the concentration at half of the fitted maximal effect
# Procedure, shortened: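 Parallel cytotoxicity test: VDR-UAS-bla HEK 293T, 3 nM (final) 1-alpha,25-dihydroxyvitamin D3 with test compound, 16 h, 37C. Endpoint is CellTiter-Glo luminescence in the same wells.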
# [2] = qHTS assay to identify small molecule agonists of the NFkB signaling pathway (AID 1159509; active means well fitted curve in the direction sought with a large enough effect in the signal ratio in the repeat runs, not every such curve was filed as active; the % refers to the signal ratio; further: series mostly up to about 61 µM)
# Procedure, shortened: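 Readout: FRET fluorescence, 405 nm excitation, 460/530 nm emission; beta-lactamase expression disrupts FRET. Cells: ME-180 stably carrying NF-kB-driven bla reporter. Compound exposure 5 hr, 37 C, 5% CO2.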
# [3] = qHTS assay to identify small molecule agonists of the NFkB signaling pathway - cell viability counter screen (AID 1159515; calls by dose curve; further: nearly all actives have a fitted effect of over 55% in size; further: potency means the concentration at half of the fitted maximal effect)
# Procedure, shortened: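 Parallel cytotoxicity counter screen in ME-180 cells carrying an NFkB-response-element beta-lactamase reporter, 2,000 cells/well. Compound exposure lasted 5 hr at 37 C, 5% CO2. Cell viability was quantified by CellTiter-Glo luminescence.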
# [4] = qHTS assay to identify small molecule agonists of the endoplasmic reticulum stress response signaling pathway (AID 1159516; active means well fitted activation curve with a large enough effect in the signal ratio in the repeat runs, not every such curve was filed as active; the % refers to the signal ratio)
# Procedure, shortened: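 Using a HeLa line with an ESRE-driven beta-lactamase gene, agonist activity was measured by FRET substrate fluorescence (460 and 530 nm emission) after cells were treated with compounds for 5 hr at 37 C and 5% CO2.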
# [5] = qHTS assay to identify small molecule antagonists of the retinoid-related orphan receptor gamma (ROR-gamma) signaling pathway - cell viability counter screen (AID 1159520); further: nearly all actives have a fitted effect of over 50% in size; further: potency means the concentration at half of the fitted maximal effect
# Procedure, shortened: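 Tet-on ROR gamma CHO cells (1,000/well) were plated 4 hr, given compounds in DMSO for 2 hr at 37 C, then induced with 1 uM final doxycycline for 16 hr. Viability was read as ATP by CellTiter-Glo luminescence after 30 min.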
# [6] = molecular target: Nuclear receptor ROR-gamma (Homo sapiens) (UniProt P51449); experiment: qHTS assay to identify small molecule antagonists of the retinoid-related orphan receptor gamma (ROR-gamma) signaling pathway (AID 1159521; further: nearly all actives have a fitted effect of over 50% in size; further: potency means the concentration at half of the fitted maximal effect)
# Procedure, shortened: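 Decreased RORE-driven luciferase luminescence indicates antagonism. Tet-on RORγ CHO cells received compound, then 1 uM final doxycycline 2 h later; signal read after 16 h incubation.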
# [7] = qHTS assay to identify small molecule agonists of the AP-1 signaling pathway - cell viability counter screen (AID 1159525; calls by dose curve; further: nearly all actives have a fitted effect of over 55% in size; further: potency means the concentration at half of the fitted maximal effect)
# Procedure, shortened: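 Each titration point was normalised to DMSO and tetra n-octyl ammonium bromide controls. The read was Cell Titer Glo luminescence after 30 min at RT, following 5 h compound exposure of ME-180 AP-1-bla cells at 37 °C.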
# [8] = qHTS assay to identify small molecule agonists of the AP-1 signaling pathway (AID 1159526; calls by dose curve)
# [9] = qHTS assay to identify small molecule antagonists of the retinoid acid receptor (RAR) signaling pathway - cell viability counter screen (AID 1159551); further: nearly all actives have a fitted effect of over 35% in size; further: potency means the concentration at half of the fitted maximal effect
# Procedure, shortened: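 ATP-based viability, C3RL4 cells, 6 h at 37 C with 1 uM final retinol co-added after compound; luminescence read 30 min post CellTiter-Glo, RT.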
# [10] = qHTS assay to identify small molecule agonists of the retinoic acid receptor (RAR) signaling pathway (AID 1159553); further: potency means the concentration at half of the fitted maximal effect
# Procedure, shortened: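 Quantitative high-throughput format: the Tox21 10K library was tested on C3RL4 RARE-luciferase cells for 6 hr at 37 C and 5% CO2, with luminescence measured after a 30 min room-temperature reagent step.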
# [11] = qHTS assay to identify small molecule antagonists of the estrogen related receptor (ERR) signaling pathway from Tox21 library - cell viability counter screen (AID 1224834); further: nearly all actives have a fitted effect of over 30% in size; further: potency means the concentration at half of the fitted maximal effect
# Procedure, shortened: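 Compounds in DMSO were pinned onto ERR cells that had been incubated for 6 h, and the plates were held at 37 C for 17.5 h. CellTiter-Fluor reagent was then added and fluorescence was measured after 30 min.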
# [12] = molecular target: Retinoic acid receptor RXR-alpha (Homo sapiens) (UniProt P19793); experiment: qHTS assay to identify small molecule agonists of the RXR signaling pathway (AID 1159527; calls by dose curve; further: nearly all actives have a fitted effect of over 35% in size)
# Sequence of Retinoic acid receptor RXR-alpha (Homo sapiens) (P19793 whole entry, looked up): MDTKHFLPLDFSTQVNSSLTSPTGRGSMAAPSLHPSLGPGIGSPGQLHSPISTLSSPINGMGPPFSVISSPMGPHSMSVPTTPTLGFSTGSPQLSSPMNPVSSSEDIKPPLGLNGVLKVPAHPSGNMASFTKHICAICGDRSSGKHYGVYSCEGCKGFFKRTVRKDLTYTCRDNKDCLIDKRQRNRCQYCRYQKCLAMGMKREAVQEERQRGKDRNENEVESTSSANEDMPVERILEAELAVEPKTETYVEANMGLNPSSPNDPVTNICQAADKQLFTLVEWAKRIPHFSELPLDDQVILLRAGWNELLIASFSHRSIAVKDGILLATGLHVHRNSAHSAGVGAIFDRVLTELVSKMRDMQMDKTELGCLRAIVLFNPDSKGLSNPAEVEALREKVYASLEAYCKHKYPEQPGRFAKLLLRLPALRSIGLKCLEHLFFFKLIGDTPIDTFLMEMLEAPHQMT
# Procedure, shortened: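 16 hr incubation of compound-treated RXR-alpha-UAS-bla HEK 293T cells (2% charcoal-stripped FBS, 37 C) preceded a 2 hr room-temperature LiveBLAzer FRET substrate step and blue/green fluorescence measurement.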
# [13] = qHTS assay to identify small molecule agonists of the RXR signaling pathway - cell viability counter screen (AID 1159529); further: nearly all actives have a fitted effect of over 50% in size; further: potency means the concentration at half of the fitted maximal effect
# Procedure, shortened: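 In this parallel viability measure, GeneBLAzer RXR-alpha HEK 293T cells (2% charcoal-stripped FBS) were given a 5 hr preincubation, treated with compounds 16 hr at 37 C, and read by CellTiter-Glo luminescence.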
# [14] = qHTS assay to identify small molecule antagonists of the retinoic acid receptor (RAR) signaling pathway (AID 1159552; further: nearly all actives have a fitted effect of over 50% in size; further: potency means the concentration at half of the fitted maximal effect)
# Procedure, shortened: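 C3RL4 RARE-luc cells, overnight plating; retinol 1 uM final added right after compound; 6 hr 37 C; luciferase read at 30 min RT.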
# [15] = qHTS assay to identify small molecule antagonists of the estrogen related receptor signaling pathway with the pleiotropic PPARgamma coactivator (PGC) cell viability counter screen (AID 1224822;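 further: series mostly up to about 46 µM; viability read after 17.5 h compound exposure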)
# Procedure, shortened: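 Cytotoxicity in the PGC/ERR cell line is assessed with CellTiter-Fluor, read as fluorescence intensity 30 min after reagent addition, following 17.5 h compound treatment at 37 C.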
# [16] = qHTS assay to identify small molecule antagonists of the estrogen related receptor (ERR) signaling pathway (AID 1224819)
# Procedure, shortened: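 ERR reporter cell line (NTP) plated at 2,000 cells/well, settled 6 h at 37C/5% CO2, then exposed to LOPAC compounds for 18 h at 37C. One-Glo luciferase luminescence read after 30 min at room temperature.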
# [17] = qHTS assay to identify small molecule agonists of the estrogen related receptor (ERR) signaling pathway (AID 1224820)
# Procedure, shortened: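 Luminescence readout (One-Glo, 30 min RT) from NTP-supplied ERR cell line exposed to compounds for 18 h at 37 C. Cells seeded 2,000 per well and pre-incubated 6 h before pin-tool compound transfer.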
# [18] = tested on: estrogen-related receptor alpha (ERRalpha) with PGC-1alpha coactivator, human; experiment: qHTS assay to identify small molecule antagonists of the estrogen related receptor signaling pathway with the pleiotropic PPARgamma coactivator (PGC) (AID 1224821; calls by dose curve)
# Procedure, shortened: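 PGC/ERR reporter cells; 6 h pre-incubation 37 C/5% CO2; pin-tool compound in DMSO, 18 h 37 C; One-Glo added, 30 min RT; luminescence read. qHTS antagonist mode.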
# [19] = qHTS assay to identify small molecule agonists of the estrogen related receptor signaling pathway with the pleiotropic PPARgamma coactivator (PGC) (AID 1224823)
# Procedure, shortened: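 Luminescence readout (One-Glo, 30 min RT) from PGC/ERR cell line treated 18 h at 37 C with pin-tool-delivered DMSO compound solutions; cells plated 6 h before dosing. Quantitative HTS format.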
# [20] = qHTS assay to identify small molecule agonists of the endoplasmic reticulum stress response signaling pathway - cell viability counter screen (AID 1159517; calls by dose curve)
# Procedure, shortened: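 Cytotoxicity of test compounds toward ESRE-bla HeLa cells was assessed after 5 hr exposure. The luminescent CellTiter-Glo signal was measured 30 min after reagent addition.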
Compound,Potency [1],outcome [2],Potency [3],Potency [4],Potency [5],Potency [6],Potency [7],outcome [8],Potency [9],Potency [10],Potency [11],Potency [12],Potency [13],Potency [14],outcome [15],Potency [16],outcome [17],Potency [18],outcome [19],Potency [20]
CC[C@H]1OC(=O)[C@H](C)[C@@H](O[C@H]2C[C@@](C)(OC)[C@@H](O)[C@H](C)O2)[C@H](C)[C@@H](O[C@@H]2O[C@H](C)C[C@H](N(C)C)[C@H]2O)[C@](C)(O)C[C@@H](C)CN(C)[C@H](C)[C@@H](O)[C@]1(C)O,2.9 µM (active),inactive,inactive,inactive,inactive,inactive,inactive,inactive,inactive,inactive,inactive,,,,,,,,,
Cc1cc(CCCOc2c(C)cc(-c3noc(C(F)(F)F)n3)cc2C)on1,inactive,inactive,inactive,inactive,inactive,inactive,inactive,,,inactive,inactive,inactive,inactive,inactive,,,,,,
CC(=O)OCC(=O)[C@@]1(OC(C)=O)[C@@H](C)C[C@H]2[C@@H]3C[C@H](F)C4=CC(=O)C=C[C@]4(C)[C@@]3(F)[C@@H](O)C[C@@]21C,inactive,inactive,inactive,inactive,inactive,inactive,inactive,inactive,inactive,,inactive,,inactive,inactive,,,,,,
Nc1nc2ccc(OC(F)(F)F)cc2s1,,inactive,inactive,inactive,inactive,inactive,inactive,,inactive,9.44 µM (active),,inactive,inactive,inactive,inactive,,,,,
CC(C)(C)C(O)/C=C/c1ccc2c(c1)OCO2 (stereo not drawn),inactive,inactive,inactive,inactive,inactive,inactive,inactive,,,29.8 µM (active),inactive,inactive,inactive,inactive,,,,,,
CC(C)(C)C1(CCc2ccc(Cl)cc2)CO1 (stereo not drawn),inactive,inactive,inactive,inactive,inactive,inactive,inactive,,inactive,,inactive,inactive,inactive,,,,,,,
CN1CCCN(C(c2ccccc2)c2ccc(Cl)cc2)CC1 (stereo not drawn),21.3 µM (active),inactive,12 µM (active),inactive,inactive,26.6 µM (active),inactive,,inactive,,29.8 µM (active),,7.56 µM (active),,,,,,,
CC(=O)OCC1=C(C(=O)O)N2C(=O)[C@@H](NC(=O)CSc3ccncc3)[C@H]2SC1,inactive,inactive,inactive,inactive,inactive,inactive,inactive,,inactive,inactive,inactive,inactive,inactive,inactive,,,,,,
CCOC(=O)C(C)O (stereo not drawn),inactive,inactive,inactive,inactive,inactive,inactive,inactive,inactive,inactive,inactive,inactive,,inactive,inactive,,,,,,
c1ccc(CCCc2ccncc2)cc1,inactive,inactive,inactive,inactive,inactive,inactive,inactive,inactive,,68.6 µM (active),inactive,,inactive,inactive,,,,,,
CCCCCCC(O)CCCCCCCCCCC(=O)OC (stereo not drawn),inactive,inactive,inactive,inactive,inactive,inactive,inactive,,inactive,inactive,inactive,inactive,inactive,,,,,,,
O=NN(CCCl)C(=O)NCCCl,inactive,inactive,inactive,inactive,inactive,inactive,inactive,inactive,,,inactive,,inactive,,inactive,inactive,inactive,inactive,inactive,
O=[N+]([O-])c1ccc2ncccc2c1,inactive,inactive,inactive,inactive,inactive,inactive,inactive,inactive,inactive,inactive,inactive,,inactive,,,,,,,
COc1ccc(/C=C/C(=O)c2ccc(OC)cc2OC)cc1,inactive,inactive,inactive,inactive,inactive,inactive,inactive,,inactive,29.8 µM (active),inactive,,,inactive,,,,,,
O=C(NS(=O)(=O)/C=C/c1ccccc1)c1ccc(F)cc1Cl,inactive,inactive,inactive,inactive,inactive,inactive,inactive,inactive,inactive,,inactive,,inactive,inactive,,,,,,
CC1CCc2nccnc21 (stereo not drawn),inactive,inactive,inactive,inactive,inactive,inactive,inactive,inactive,inactive,inactive,inactive,,inactive,,,,,,,
CCN(CC)c1ccc(C(=C2C=CC(=[N+](CC)CC)C=C2)c2ccc(S(=O)(=O)O)cc2S(=O)(=O)[O-])cc1,inactive,inactive,43.6 µM (active),inactive,8.63 µM (active),12.2 µM (active),19.5 µM (active),,15.4 µM (active),,21.7 µM (active),inactive,,,,,,,,
CC1=C2[C@@H]([C@H](C)CC[C@H]2/C=C(\C)C(=O)O)[C@H](O)C1,inactive,inactive,inactive,inactive,inactive,inactive,inactive,inactive,inactive,,inactive,,inactive,,,,,,,
CCN(Cc1cccc(S(=O)(=O)O)c1)c1ccc(C(=C2C=CC(=[N+](CC)Cc3cccc(S(=O)(=O)O)c3)C=C2)c2ccc(O)cc2S(=O)(=O)[O-])cc1,,inactive,26.5 µM (active),inactive,10.5 µM (active),14.8 µM (active),,inactive,14.8 µM (active),,16.6 µM (active),inactive,,9.32 µM (active),,,,,,
O=C1NC(=O)c2cccc3cccc1c23,inactive,inactive,inactive,inactive,inactive,inactive,inactive,inactive,inactive,inactive,inactive,,inactive,inactive,,,,,,
CCCCCCC(CO)CCCC (stereo not drawn),inactive,inactive,inactive,inactive,inactive,inactive,inactive,,inactive,inactive,inactive,inactive,inactive,inactive,,,,,,
CN(C)CC/C=C1\c2ccccc2Sc2ccc(Cl)cc21,,inactive,inactive,inactive,,,inactive,,,,,,,29.8 µM (active),,,,,,
O=C1CC[C@@H](C(=O)O)N1,inactive,inactive,inactive,inactive,inactive,,inactive,inactive,inactive,inactive,inactive,inactive,inactive,inactive,,,,,,
CCN(Cc1cccc(S(=O)(=O)O)c1)c1ccc(C(=C2C=CC(=[N+](CC)Cc3cccc(S(=O)(=O)O)c3)C=C2)c2ccccc2S(=O)(=O)[O-])cc1,,inactive,34.8 µM (active),inactive,9.72 µM (active),,,,,,30.7 µM (active),,inactive,,,,,,,
C=C(C)c1ccccc1,inactive,inactive,inactive,inactive,inactive,,inactive,inactive,inactive,inactive,inactive,,inactive,inactive,,,,,,
O=C1c2ccccc2C(=O)c2c(O)ccc(O)c21,,inactive,inactive,,inactive,inactive,inactive,inactive,inactive,inactive,inactive,inactive,inactive,inactive,,,,,,inactive

# — PubChem BioAssay (Tox21)
